Assay outcomes deposited in PubChem BioAssay by National Center for Advancing Translational Sciences (NCATS).
Tau filament bind: qHTS Assay for Tau Filament Binding | 71,000 tested, 2% active | AID 596, 2007 | Microtubule-associated protein tau (Homo sapiens), P10636 | recombinant tau filaments, thioflavin S fluorescence, 15 h; filaments grown with octadecylsulfate alongside compound | Potency, µM (highest dose often 57.1 µM), for inactives: top-dose activity change, negative = inhibition;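 also: % is scaled to controls: 0 for no effect and ±100 for the full control effect; actives lower thioflavin S fluorescence by blocking filaments or displacing dye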
Target sequence (P10636 whole entry, looked up): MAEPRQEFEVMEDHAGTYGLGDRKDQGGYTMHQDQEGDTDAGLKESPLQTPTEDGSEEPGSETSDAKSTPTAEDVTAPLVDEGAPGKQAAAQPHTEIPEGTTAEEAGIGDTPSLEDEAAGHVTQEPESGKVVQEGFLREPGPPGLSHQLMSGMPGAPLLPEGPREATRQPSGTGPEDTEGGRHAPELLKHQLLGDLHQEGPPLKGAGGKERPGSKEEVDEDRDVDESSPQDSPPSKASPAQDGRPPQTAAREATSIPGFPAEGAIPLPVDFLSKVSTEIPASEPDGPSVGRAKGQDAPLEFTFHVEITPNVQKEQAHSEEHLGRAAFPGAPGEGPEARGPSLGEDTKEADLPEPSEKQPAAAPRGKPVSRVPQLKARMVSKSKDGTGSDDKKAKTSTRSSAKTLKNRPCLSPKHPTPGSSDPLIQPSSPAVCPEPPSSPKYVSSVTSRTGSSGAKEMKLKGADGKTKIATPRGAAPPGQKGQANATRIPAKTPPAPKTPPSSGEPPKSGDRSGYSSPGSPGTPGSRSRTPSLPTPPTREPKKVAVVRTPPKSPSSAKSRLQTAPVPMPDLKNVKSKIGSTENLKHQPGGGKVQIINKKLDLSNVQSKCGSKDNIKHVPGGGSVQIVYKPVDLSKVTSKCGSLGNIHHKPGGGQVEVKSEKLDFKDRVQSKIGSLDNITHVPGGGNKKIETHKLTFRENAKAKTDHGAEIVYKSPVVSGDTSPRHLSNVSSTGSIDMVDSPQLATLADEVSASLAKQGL
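Tau 2 uM in ThS buffer dispensed; compound added; 60 uM ODS added (finals 1 uM tau, 30 uM ODS); 15 h 37 C; fluor ex450/em510.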
Imprint erasure: qHTS Assay for Compounds that Induce Erasure of Genomic Imprints; mouse ES Peg3-LacZ reporter, beta-gal luminescence, 40 h; Potency, µM (series often up to 60.7 µM), inactives show top-dose activity change, positive = activation, actives largely listed as activators; 110,000 tested, 0.02% active; AID 1948, 2009
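Imprint erasure is scored as LacZ activity from the silenced maternal Peg3 allele in feeder-free female ES cells cultured 40 h with LIF. Luminescence is normalized to in-plate negative controls and fitted to the Hill equation.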
p53ts 39C tox: qHTS Screen for Compounds that Selectively Target Cancer Cells with p53 Mutations: Cytotoxicity of p53ts Cells at the Nonpermissive Temperature; Potency, µM (top dose mostly 46.1 µM), for inactives: at the top dose activity change, negative = cell killing, usual class: cytotoxic; H1299-p53A138V viability at 39C, ATP luminescence, 24 h; AID 902, 2007; 130,000 tested, 1.5% active; also: % is scaled to controls: 0 for no effect and ±100 for the full control effect; nearly all actives have a fitted effect of over 55% in size
p53ts 32C kill: qHTS Screen for Compounds that Selectively Target Cancer Cells with p53 Mutations: Cytotoxicity of p53ts Cells at the Permissive Temperature; H1299-p53A138V at 32C, ATP luminescence viability, 24 h; Potency, µM (titrated, usually from 46.1 µM), for the others: at the top dose activity change, negative = cytotoxicity, usual class: cytotoxic; 130,000 tested, 0.93% active;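 also: 0% = DMSO and -100% = full killing by reference compound; nearly all actives have a fitted effect of over 55% in size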
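H1299-p53 A138V cells (temperature-sensitive p53) exposed 24 h to up to 46 uM compound at 32C, where p53 is wild-type in conformation. Viability read as ATP luminescence and normalised to DMSO and 100 uM tamoxifen. AC50 fitted with the Hill equation.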
FLuc inh: qHTS Assay for Inhibitors of Firefly Luciferase; Potency, µM (titrated, usually from 57.1 µM), for inactives: at the top dose activity change, negative = inhibition, hits mostly inhibitors; purified firefly luciferase, luminescence, 8 min; AID 411, 2009; 72,000 tested, 2.2% active; Luciferin 4-monooxygenase (Photinus pyralis), P08659; also: % is scaled to controls: 0 for no effect and ±100 for the full control effect; nearly all actives have a fitted effect of over 40% in size
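Here, luciferase activity is measured as luminescence following an 8 min room-temperature reaction at 10 uM ATP, pH 7.2. Every library sample is titrated.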
* hit, by the source's call; i = inactive; ? = inconclusive; . = not tested or not shown; [ ] = dose if it differs, or a comment. Rows were chosen to be rich in hits. Some 3.4% of all compounds tested hit in one or more screens of this group. Calls follow the shape of the dose curve; as a rule, active = well fitted curve in the direction sought with a large enough effect; inconclusive = small, poorly fitted or top-dose-only effect, or another doubt; inactive = no such curve, though single readings can be large; an effect the other way counts as inactive or inconclusive. Potency is read from the fitted curve at half-maximal effect.

SMILES	Tau filament bind	Imprint erasure	p53ts 39C tox	p53ts 32C kill	FLuc inh
CSc1ncnc2c1ncn2C1OC(CO)C(O)C1O (configuration not stated)	.	?	10µM*	?	.
Cc1cc(C(=O)CSc2nc3ccc(Cl)cc3[nH]2)c(C)n1C	-15%	-2%	-30%	8%	-6%
COc1ccc(-c2cc3nc4n(c(=O)c3s2)CCOC4)cc1	.	.	.	.	2µM*
COc1ccc(-c2cc(C(=O)Nc3ccccc3SC)no2)cc1OC	25%	-3%	-1%	-8%	0%
COc1cccc(C(=O)Cn2c(=N)n(C)c3ccccc32)c1	-25%	-83%	5µM*	3.2µM*	1.3µM*
COc1ccc(Nc2ncnc3c2cnn3-c2cc(Cl)ccc2C)cc1OC	.	-13%[10.9 µM]	-17%	6%	.
COc1ccc(NC(=O)c2c(C)oc3ccc(O)c(CN4CCCCCC4)c23)cc1Cl	.	-10%[10.9 µM]	13µM*	-14%	.
Cc1ccc(CN(C(=O)COc2ccc([N+](=O)[O-])cc2)c2ccccn2)cc1	.	-10%[10.9 µM]	-22%	-15%	.
Cc1occc1C(=O)Nc1ccccc1NC(=O)c1ccoc1C	-6%	1%	8%	10%	1%
CC[C@@H]1[C@H]2CCCCN3[C@@H]2[C@@H](C[C@H]3[C@@H]2C[C@H](C)C(=O)O2)[C@@H]2[C@H]1OC(=O)[C@H]2C	-22%	.	.	.	0%[11.4 µM]
COc1ccc(C(c2sc3ncnn3c2O)N2CCN(c3ccccc3F)CC2)cc1OC (configuration not stated)	-7%	-25%	-1%	-1%	10µM*
COc1ccc(/C=C/C(=O)c2cccs2)cc1OC	.	5%	16µM*	13µM*	.
CCOC(=O)c1sc(NC(=O)c2cccs2)cc1C	4%	-68%	?	?	2µM*
COc1ccc2c(c1)CCc1sc(NC(=O)c3ccc(Br)cc3)nc1-2	.	-8%[10.9 µM]	-27%	-17%	.
Cc1ccc(C(C)C)c(OCCn2cc(C(=O)c3ccco3)c3ccccc32)c1	.	-18%[10.9 µM]	-8%	18%	.
CCOc1cc(CNc2ccc(O)cc2)cc(Cl)c1OCc1ccccc1	.	-14%[10.9 µM]	?	?	.
Cc1ccc(NC(=O)Cn2c(=O)n(Cc3ccco3)c(=O)c3sc4ccccc4c32)cc1C	.	9%[10.9 µM]	?	-5%	.
O=C(O)c1cc(/C=N\O)ccc1OCc1ccccc1	-3%	4%	9%	-1%	-1%
CCN(Cc1ccccc1)S(=O)(=O)c1cc(C(=O)NCC2CCCCC2)ccc1OC	.	.	2%	.	.
CC(=O)Nc1cccc(NC(=O)c2cc3ccccc3o2)c1	6%	-84%	6.3µM*	13µM*	13µM*
COc1ccc2oc(=O)c(C(=O)Nc3cccc(C(=O)O)c3)cc2c1	.	-89%[10.9 µM]	5µM*	7.9µM*	.
COc1cc(NC(=O)c2ccc(-c3nc(COc4ccccc4)c(C)o3)cc2)cc(OC)c1	.	13%[10.9 µM]	-5%	0%	.
COc1cccc(NC(=O)c2cnc(SCC(=O)N3CCOCC3)n(C)c2=O)c1	.	-80%[10.9 µM]	13µM*	10%	.
CCn1nc(-c2ccccc2)c(-c2ccccc2)c(C(=O)Nc2ccc(NC(C)=O)cc2)c1=O	.	-3%[10.9 µM]	-22%	7%	.
CCn1nc(C(=O)OCC(=O)c2ccc3c(c2)OCCO3)c2ccccc2c1=O	-5%	-7%	-14%	-15%	13µM*
SMILES	Tau filament bind	Imprint erasure	p53ts 39C tox	p53ts 32C kill	FLuc inh
Cc1cc(C(=O)Nc2nc3ccc(S(C)(=O)=O)cc3s2)c(C)o1	55%	-84%	-27%	?	2µM*
COc1ccc(-n2cc(-c3ccc4c(c3)OCO4)n(CC(=O)Nc3cc(Cl)ccc3C)c2=O)cc1	.	-12%[10.9 µM]	10µM*	10µM*	.
Cc1ccc(NC(=O)CN(C)S(=O)(=O)c2ccc3nc(C)sc3c2)c(C)c1	.	7%[10.9 µM]	-15%	6%	.
O=C(COc1ccc(Cl)cc1Cl)Nc1ccccn1	11%	-97%	0.63µM*	0.4µM*	0.079µM*
COc1ccc(NC(=O)Nc2ccc(OCC(=O)N3CCOCC3)cc2)cc1OC	7%[11.4 µM]	2%	?	?	13µM*
C[C@@]12CCC3c4ccc(OC5C=CC(c6ccccc6)OC5CO)cc4CCC3C1CCC2=O (some centres not stated)	.	.	-11%[9.22 µM]	0%[9.22 µM]	.
CCCN1Cc2cccc(C(=O)Nc3cc(Cl)ccc3C)c2C1=O	.	-5%[10.9 µM]	-24%	-16%	.
O=C(c1cc2ccc3cccnc3c2[nH]1)N1CCN(c2cccc(Cl)c2)CC1	.	24%[10.9 µM]	45%	6%	.
Cc1ccc(Nc2nc(C)cc(C)n2)c(C(=O)O)c1	.	-18%[10.9 µM]	-1%	-4%	.
CC(=O)OCC1OC(c2ccc3c(c2)OCO3)C=CC1OC(C)=O (configuration not stated)	.	.	4%[9.22 µM]	6%[9.22 µM]	.
CCCCCCc1ccc(-c2ncc(N)cn2)cc1	25µM*	-24%	-3%	3%	-16%
COc1cc(NC(=O)c2cc(-c3cccc(O)c3)on2)cc(OC)c1OC	188%	-20%	-13%	1%	-2%
Cc1cccc(-n2ncc3c(NC(C)C)ncnc32)c1	-10%	-34%	16µM*	13µM*	13µM*
Cc1ccc(-c2cc(-c3ccc(C)o3)nc(N)c2C#N)cc1	11%	-9%	-5%	-10%	-5%
Cc1ccc(C)c2sc(NC(=O)c3ccc(S(=O)(=O)N4CCC(C)CC4)cc3)nc12	.	6%[10.9 µM]	-3%	29%	.
CCCCN1C(=O)c2[nH]nc(-c3ccccc3O)c2C1c1ccc(OCc2ccccc2)cc1 (configuration not stated)	.	-9%[10.9 µM]	13µM*	24%	.
COc1ccc(CC(=O)Nc2cccc(-c3nnc(-c4ccccc4)o3)c2)cc1OC	i	-35%	2%	-20%	-15%
Cc1cc(NCCN2CCOCC2)n2ncc(-c3ccc(Cl)cc3)c2n1	-2%	-1%	1%	1%	1%
CCSC1=NC(=O)/C(=C2/C=Cc3ccccc3N2CC)S1	4µM*	-15%	-6%	-9%	-6%
Cc1ccc(C(=O)Nc2nc3ccc(S(C)(=O)=O)cc3s2)s1	-8%	-71%	13µM*	10µM*	3.2µM*
O=C(N1CCOCC1)N1CCN(c2nc(-c3ccc(F)cc3)cs2)CC1	18%	-18%	-30%	-25%	16µM*
Ic1ccc2c(c1)N(c1ccccc1)c1cc(Nc3ccc4nc5ccc(I)cc5[n+](-c5ccccc5)c4c3)ccc1N2	4µM*	-6%[10.9 µM]	6%[9.22 µM]	1%[9.22 µM]	-4%[11.4 µM]
